# Laboratory results: PubChem BioAssay
# “And” between values parts separate entries of the source, which are not always exact repeats. Identical values can stand only once. The source made the active and inactive calls.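 The calls were made as follows, unless noted: active = normalized viability below 100% at a tested concentration; inactive = the rest.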
# Tests used:
# [1] = target: 6-phosphogluconate dehydrogenase, decarboxylating (Homo sapiens) (UniProt P52209); test: inhibition of human phosphogluconate dehydrogenase – biochemical, recombinant enzyme, NADPH absorbance, primary screen (AID 1159550;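 active = at least 20% inhibition of 6-phosphogluconate dehydrogenase activity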); settings: recombinant 6PGD, NADPH absorbance 341 nm; at 10 µM; stronger effect = higher value
# [2] = EMT-state selective cytotoxicity in co-culture – imaging, PC-3E GFP, TEM4-18 mCherry, primary screen (AID 1345086;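 active = compounds killing one labelled cell type while sparing the other, by normalised counts and ratio limits, not self-fluorescent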;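 as to all read-outs here: cells exposed to compound for 72 h before imaging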;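 as to red/green cell ratio (normalised): normalised mesenchymal count divided by normalised epithelial count so high means epithelial killing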); settings: PC-3E GFP / TEM4-18 mCherry co-culture, imaging cell counts, at 1 µM; for red/green cell ratio (normalised): actives lie on both sides, counts scaled to control wells, 1 = unselective
# [3] = target: Mitogen-activated protein kinase 7 (Homo sapiens) (UniProt Q13164); test: Gal4-ERK5 driven luciferase induction – cell-based, HTS, primary screen (AID 1508626;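 active = luciferase signal above three times the same-plate solvent-only control wells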;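 also: luciferase driven by Gal4-ERK5 fusion binding five Gal4 sites before minimal TATA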); settings: HeLa Gal4-ERK5 transactivation, 18 h, at 5 µM, stronger effect = higher value
# [4] = compounds altering circadian rhythm period length – cell-based, LOPAC library, luminescence reporter (AID 2774; call rule not given here;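 also: values are relative to mean of DMSO wells on each plate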); settings: circadian reporter cells, at 7 µM, actives lie on both sides
# [5] = viability loss with induced miR-34 in A549 – imaging, A549 dox-inducible miR-34, nuclei and caspase counts, primary screen (AID 1347080;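 active = compounds whose cell count with miR-34 switched on is under 0.7 times the count with it off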); settings: A549 miR-34 inducible, Hoechst nuclei count, 48 h
# [6] = blockers of cellular phospholipid synthesis – cell-based, LOPAC library, screen 4, primary screen (AID 1347384; call rule not given here); settings: animal cells, phospholipid biosynthesis inhibition screen; at 10 µM
# [7] = MELAS cybrid and Rieske KO viability enhancers – cell-based, MELAS cybrids, Rieske KO mouse fibroblasts, CellTiter-Glo, primary screen (AID 1508586;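 active = mean z-score across replicates of 1.96 or higher in either the MELAS or the Rieske mutant cell line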;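 also: z relative to plate mean and SD of compound and empty wells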); settings: low glucose
# [8] = drug combination growth inhibition, ovarian cancer – cell-based, oncology-focused library, rucaparib conditional, profiling panel (AID 1508598); settings: patient-derived ovarian cancer cells, CellTiter-Glo viability, 144 h, stronger effect = lower value
# [9] = galactose survival enhancers in mitochondrial complex I cybrids – cell-based, galactose medium, ATP luminescence, primary screen (AID 1645843;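 active = z-score of at least 1.8 in each of two replicates, scored against plate mean and spread of sample wells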;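 also: positive z means more ATP and so rescue of galactose-driven cybrid death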); settings: complex I mutant cybrid cells, 72 h, stronger effect = higher value
# [10] = measured here: epithelial PC-3E GFP cell survival
# [11] = measured here: mesenchymal TEM4-18 mCherry cell survival
# Chain of Mitogen-activated protein kinase 7 (Homo sapiens) (Q13164 whole entry, looked up, the tested form may be a part): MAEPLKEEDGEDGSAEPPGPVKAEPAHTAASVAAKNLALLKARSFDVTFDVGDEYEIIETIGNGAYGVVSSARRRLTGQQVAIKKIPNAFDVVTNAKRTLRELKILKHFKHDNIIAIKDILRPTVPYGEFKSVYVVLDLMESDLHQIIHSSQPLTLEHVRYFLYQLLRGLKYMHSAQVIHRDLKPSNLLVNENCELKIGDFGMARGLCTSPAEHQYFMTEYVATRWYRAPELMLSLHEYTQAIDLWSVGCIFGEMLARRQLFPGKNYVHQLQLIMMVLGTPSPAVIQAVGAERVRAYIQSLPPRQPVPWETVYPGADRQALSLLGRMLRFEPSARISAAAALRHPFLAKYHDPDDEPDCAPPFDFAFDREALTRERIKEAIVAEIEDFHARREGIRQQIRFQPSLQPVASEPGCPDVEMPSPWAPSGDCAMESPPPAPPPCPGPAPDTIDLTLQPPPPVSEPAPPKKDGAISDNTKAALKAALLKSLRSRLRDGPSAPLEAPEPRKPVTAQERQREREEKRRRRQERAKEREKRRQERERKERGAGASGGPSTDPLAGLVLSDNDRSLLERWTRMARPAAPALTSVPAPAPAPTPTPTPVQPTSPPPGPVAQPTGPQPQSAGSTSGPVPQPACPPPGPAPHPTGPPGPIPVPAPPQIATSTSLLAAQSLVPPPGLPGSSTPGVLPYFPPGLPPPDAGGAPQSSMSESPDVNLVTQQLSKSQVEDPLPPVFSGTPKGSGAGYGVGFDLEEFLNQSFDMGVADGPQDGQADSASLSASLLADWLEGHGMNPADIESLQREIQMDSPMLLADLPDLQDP
# Chain of 6-phosphogluconate dehydrogenase, decarboxylating (Homo sapiens) (P52209 whole entry, looked up): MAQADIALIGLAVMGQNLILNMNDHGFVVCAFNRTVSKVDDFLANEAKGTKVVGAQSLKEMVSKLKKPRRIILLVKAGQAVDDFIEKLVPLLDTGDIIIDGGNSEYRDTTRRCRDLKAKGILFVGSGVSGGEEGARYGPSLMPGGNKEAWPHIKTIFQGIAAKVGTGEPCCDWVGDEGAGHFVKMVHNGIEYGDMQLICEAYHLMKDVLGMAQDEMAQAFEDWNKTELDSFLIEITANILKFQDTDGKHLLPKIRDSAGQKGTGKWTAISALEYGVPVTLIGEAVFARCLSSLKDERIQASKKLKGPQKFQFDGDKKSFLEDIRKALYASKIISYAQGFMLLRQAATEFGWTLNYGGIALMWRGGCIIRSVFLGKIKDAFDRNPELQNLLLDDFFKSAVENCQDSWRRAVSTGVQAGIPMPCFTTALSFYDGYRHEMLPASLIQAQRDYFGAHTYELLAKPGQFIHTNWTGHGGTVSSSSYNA
structure (smiles),measurement,setting,value
COc1cc2c(cc1OC)[C@@H]1C(=O)c3ccc4c(c3O[C@@H]1CO2)C=CC(C)(C)O4,inhibition,[1],-0.416% (inactive)
same,red/green cell ratio (normalised),[2],0.71 (inactive)
same,normalised cell number,[2]; [10],0.9
same,normalised cell number,[2]; [11],0.64
same,luciferase signal,[3],44 AU (inactive)
O=C(CCc1ccc(O)cc1)c1c(O)cc(O)cc1O,period change,[4],0.135 h (inactive)
same,inhibition,[1],4.36% (inactive)
same,red/green cell ratio (normalised),[2],1.14 (inactive)
same,normalised cell number,[2]; [10],0.95
same,normalised cell number,[2]; [11],1.08
same,fold change,"[5]; stronger effect = lower value, cell number ratio, induced over uninduced",1 (inactive) and 0.951 (inactive)
same,fold change,[5]; measured here: relative caspase fold change +Dox/-Dox,1.21 and 0.641
same,cell count,"[5]; measured here: total cells with miR-34 induction, stronger effect = lower value",10100 and 9910
same,cell count,[5]; measured here: total cells without miR-34 induction,10100 and 10400
same,outcome,[6],inactive
same,z-score,"[7]; MELAS cybrid survival, CellTiter-Glo 48 h, stronger effect = higher value",-0.355 (inactive)
same,z-score,"[7]; Rieske KO mouse fibroblast survival, CellTiter-Glo 72 h",0.489
same,viability,"[8]; at 0.000305 µM, OCI-C5x cells, with rucaparib 10 µM, 100% = cells with rucaparib alone",108% (inactive)
same,viability,"[8]; at 0.000305 µM, OCI-C5x cells, without rucaparib",119% (inactive)
same,viability,"[8]; at 0.000305 µM, OCI-P5x cells, with rucaparib 20 µM, 100% = cells with rucaparib alone",96.8% (active)
same,viability,"[8]; at 0.000305 µM, OCI-P5x cells, without rucaparib",97% (active)
same,viability,"[8]; at 0.00122 µM, OCI-C5x cells, with rucaparib 10 µM, 100% = cells with rucaparib alone",115% (inactive)
same,viability,"[8]; at 0.00122 µM, OCI-C5x cells, without rucaparib",108% (inactive)
same,viability,"[8]; at 0.00122 µM, OCI-P5x cells, with rucaparib 20 µM, 100% = cells with rucaparib alone",95.8% (active)
same,viability,"[8]; at 0.00122 µM, OCI-P5x cells, without rucaparib",99.2% (active)
same,viability,"[8]; at 0.00488 µM, OCI-C5x cells, with rucaparib 10 µM, 100% = cells with rucaparib alone",122% (inactive)
same,viability,"[8]; at 0.00488 µM, OCI-C5x cells, without rucaparib",115% (inactive)
same,viability,"[8]; at 0.00488 µM, OCI-P5x cells, with rucaparib 20 µM, 100% = cells with rucaparib alone",103% (inactive)
same,viability,"[8]; at 0.00488 µM, OCI-P5x cells, without rucaparib",104% (inactive)
same,viability,"[8]; at 0.0195 µM, OCI-C5x cells, with rucaparib 10 µM, 100% = cells with rucaparib alone",110% (inactive)
same,viability,"[8]; at 0.0195 µM, OCI-C5x cells, without rucaparib",123% (inactive)
same,viability,"[8]; at 0.0195 µM, OCI-P5x cells, with rucaparib 20 µM, 100% = cells with rucaparib alone",104% (inactive)
same,viability,"[8]; at 0.0195 µM, OCI-P5x cells, without rucaparib",110% (inactive)
same,viability,"[8]; at 0.0781 µM, OCI-C5x cells, with rucaparib 10 µM, 100% = cells with rucaparib alone",116% (inactive)
same,viability,"[8]; at 0.0781 µM, OCI-C5x cells, without rucaparib",121% (inactive)
same,viability,"[8]; at 0.0781 µM, OCI-P5x cells, with rucaparib 20 µM, 100% = cells with rucaparib alone",104% (inactive)
same,viability,"[8]; at 0.0781 µM, OCI-P5x cells, without rucaparib",109% (inactive)
same,viability,"[8]; at 0.313 µM, OCI-C5x cells, with rucaparib 10 µM, 100% = cells with rucaparib alone",115% (inactive)
same,viability,"[8]; at 0.313 µM, OCI-C5x cells, without rucaparib",117% (inactive)
same,viability,"[8]; at 0.313 µM, OCI-P5x cells, with rucaparib 20 µM, 100% = cells with rucaparib alone",109% (inactive)
same,viability,"[8]; at 0.313 µM, OCI-P5x cells, without rucaparib",113% (inactive)
same,viability,"[8]; at 1.25 µM, OCI-C5x cells, with rucaparib 10 µM, 100% = cells with rucaparib alone",105% (inactive)
same,viability,"[8]; at 1.25 µM, OCI-C5x cells, without rucaparib",125% (inactive)
same,viability,"[8]; at 1.25 µM, OCI-P5x cells, with rucaparib 20 µM, 100% = cells with rucaparib alone",97.8% (active)
same,viability,"[8]; at 1.25 µM, OCI-P5x cells, without rucaparib",110% (inactive)
same,viability,"[8]; at 5 µM, OCI-C5x cells, with rucaparib 10 µM, 100% = cells with rucaparib alone",109% (inactive)
same,viability,"[8]; at 5 µM, OCI-C5x cells, without rucaparib",132% (inactive)
same,viability,"[8]; at 5 µM, OCI-P5x cells, with rucaparib 20 µM, 100% = cells with rucaparib alone",108% (inactive)
same,viability,"[8]; at 5 µM, OCI-P5x cells, without rucaparib",111% (inactive)
same,luciferase signal,[3],60 AU (inactive)
same,z-score,[9],1.71 (inactive)
